# The supplement of paper PMC6411743
# ± gives the standard deviation of the averaged measurements. Of roughly 5,400 targets only a part is listed; those with the largest changes were picked by preference.
# Compound: Nc1nc2c(ncn2[C@@H]2O[C@H](COP(=O)(O)OP(=O)(O)OP(=O)(O)O)[C@@H](O)[C@H]2O)c(=O)[nH]1 [guanosine triphosphate]
# Test: NP40-soluble protein abundance relative to vehicle (solubility fold change) (ratio); higher = more soluble protein in presence of GTP
# Settings: concentration: 8mM
# Method in brief: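 Jurkat crude lysate (Dounce-homogenised) was treated with eight concentrations from 0.1 to 10 mM for 10 min at room temperature, then 3 min at 37 °C. It was solubilised with 0.8% NP40 and benzonase (60 min, 4 °C) and ultracentrifuged, and the supernatant was TMT-labelled for LC-MS/MS. Intensities were vsn-normalised, and the value is the fold change against the NP40-processed vehicle per replicate, from three independent experiments.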
# Sequence of UniProt O43865 (O43865 whole entry): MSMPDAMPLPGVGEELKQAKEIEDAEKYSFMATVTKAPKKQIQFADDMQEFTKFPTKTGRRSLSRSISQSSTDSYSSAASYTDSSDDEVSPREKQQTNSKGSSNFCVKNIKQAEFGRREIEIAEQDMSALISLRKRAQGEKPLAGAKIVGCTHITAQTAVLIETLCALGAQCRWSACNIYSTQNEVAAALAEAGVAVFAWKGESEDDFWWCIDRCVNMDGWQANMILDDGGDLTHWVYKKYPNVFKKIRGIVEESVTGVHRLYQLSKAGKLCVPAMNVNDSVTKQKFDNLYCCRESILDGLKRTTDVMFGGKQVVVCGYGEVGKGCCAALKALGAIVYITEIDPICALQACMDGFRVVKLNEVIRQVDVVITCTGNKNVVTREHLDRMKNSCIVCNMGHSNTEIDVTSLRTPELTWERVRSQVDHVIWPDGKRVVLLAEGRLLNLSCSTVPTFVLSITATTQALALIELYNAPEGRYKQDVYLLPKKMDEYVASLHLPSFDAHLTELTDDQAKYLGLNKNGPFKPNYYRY
# Sequence of UniProt P48634 (P48634 whole entry): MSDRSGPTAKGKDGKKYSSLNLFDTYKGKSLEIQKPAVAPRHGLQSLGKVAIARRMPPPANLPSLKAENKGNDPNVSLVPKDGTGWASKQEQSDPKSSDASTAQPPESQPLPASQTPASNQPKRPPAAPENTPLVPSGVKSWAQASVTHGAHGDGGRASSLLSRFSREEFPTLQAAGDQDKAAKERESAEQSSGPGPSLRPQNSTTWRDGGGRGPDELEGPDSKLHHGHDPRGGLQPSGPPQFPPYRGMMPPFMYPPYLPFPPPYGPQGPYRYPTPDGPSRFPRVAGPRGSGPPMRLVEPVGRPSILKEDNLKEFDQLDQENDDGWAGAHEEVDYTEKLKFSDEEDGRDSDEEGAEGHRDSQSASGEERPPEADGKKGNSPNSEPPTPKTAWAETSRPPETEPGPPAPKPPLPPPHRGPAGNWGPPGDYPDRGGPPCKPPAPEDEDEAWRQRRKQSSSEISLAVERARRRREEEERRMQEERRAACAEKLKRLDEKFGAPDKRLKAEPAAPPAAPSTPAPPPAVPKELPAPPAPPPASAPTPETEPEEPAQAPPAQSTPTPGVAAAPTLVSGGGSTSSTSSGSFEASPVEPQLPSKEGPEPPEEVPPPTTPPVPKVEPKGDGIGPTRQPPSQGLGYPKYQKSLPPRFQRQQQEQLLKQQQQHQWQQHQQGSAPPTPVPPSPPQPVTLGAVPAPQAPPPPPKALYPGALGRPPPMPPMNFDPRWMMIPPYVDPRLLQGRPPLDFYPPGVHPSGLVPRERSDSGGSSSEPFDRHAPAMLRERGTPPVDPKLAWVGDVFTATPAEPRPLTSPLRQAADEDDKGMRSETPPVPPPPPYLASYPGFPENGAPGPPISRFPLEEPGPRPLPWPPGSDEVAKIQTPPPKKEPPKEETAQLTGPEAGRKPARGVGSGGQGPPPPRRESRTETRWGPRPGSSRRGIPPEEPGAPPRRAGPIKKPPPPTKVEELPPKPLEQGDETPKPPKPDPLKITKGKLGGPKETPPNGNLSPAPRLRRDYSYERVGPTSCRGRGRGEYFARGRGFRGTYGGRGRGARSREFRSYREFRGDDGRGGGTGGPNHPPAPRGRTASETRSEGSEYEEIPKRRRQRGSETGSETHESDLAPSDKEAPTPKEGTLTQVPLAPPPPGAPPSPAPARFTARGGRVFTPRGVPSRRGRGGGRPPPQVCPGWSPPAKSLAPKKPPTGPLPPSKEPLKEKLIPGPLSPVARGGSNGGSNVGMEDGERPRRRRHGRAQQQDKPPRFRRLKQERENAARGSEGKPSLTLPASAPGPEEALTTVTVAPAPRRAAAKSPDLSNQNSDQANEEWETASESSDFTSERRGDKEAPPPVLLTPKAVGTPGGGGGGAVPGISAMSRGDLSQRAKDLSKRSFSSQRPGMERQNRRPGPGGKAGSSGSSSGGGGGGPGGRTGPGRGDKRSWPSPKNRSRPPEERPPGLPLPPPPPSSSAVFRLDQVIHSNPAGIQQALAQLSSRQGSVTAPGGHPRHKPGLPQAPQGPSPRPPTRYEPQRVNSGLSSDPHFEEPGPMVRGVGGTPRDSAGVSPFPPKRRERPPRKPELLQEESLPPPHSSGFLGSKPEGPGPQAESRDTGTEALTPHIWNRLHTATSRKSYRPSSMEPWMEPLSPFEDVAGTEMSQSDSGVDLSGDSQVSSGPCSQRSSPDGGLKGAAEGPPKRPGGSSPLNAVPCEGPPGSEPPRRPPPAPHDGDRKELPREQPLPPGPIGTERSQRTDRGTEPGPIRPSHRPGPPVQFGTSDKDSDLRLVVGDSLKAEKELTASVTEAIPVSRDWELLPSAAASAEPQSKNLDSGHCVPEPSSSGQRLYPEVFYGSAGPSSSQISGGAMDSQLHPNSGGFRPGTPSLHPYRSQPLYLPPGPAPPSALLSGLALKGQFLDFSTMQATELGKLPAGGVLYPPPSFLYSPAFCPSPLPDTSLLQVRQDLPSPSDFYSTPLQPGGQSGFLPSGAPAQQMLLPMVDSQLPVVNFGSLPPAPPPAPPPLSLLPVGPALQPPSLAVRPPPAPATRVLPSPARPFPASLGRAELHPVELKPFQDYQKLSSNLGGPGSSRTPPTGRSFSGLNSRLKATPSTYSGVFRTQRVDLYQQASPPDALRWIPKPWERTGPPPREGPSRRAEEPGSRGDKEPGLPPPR
# Sequence of UniProt O75582 (O75582 whole entry, looked up, one chain of several): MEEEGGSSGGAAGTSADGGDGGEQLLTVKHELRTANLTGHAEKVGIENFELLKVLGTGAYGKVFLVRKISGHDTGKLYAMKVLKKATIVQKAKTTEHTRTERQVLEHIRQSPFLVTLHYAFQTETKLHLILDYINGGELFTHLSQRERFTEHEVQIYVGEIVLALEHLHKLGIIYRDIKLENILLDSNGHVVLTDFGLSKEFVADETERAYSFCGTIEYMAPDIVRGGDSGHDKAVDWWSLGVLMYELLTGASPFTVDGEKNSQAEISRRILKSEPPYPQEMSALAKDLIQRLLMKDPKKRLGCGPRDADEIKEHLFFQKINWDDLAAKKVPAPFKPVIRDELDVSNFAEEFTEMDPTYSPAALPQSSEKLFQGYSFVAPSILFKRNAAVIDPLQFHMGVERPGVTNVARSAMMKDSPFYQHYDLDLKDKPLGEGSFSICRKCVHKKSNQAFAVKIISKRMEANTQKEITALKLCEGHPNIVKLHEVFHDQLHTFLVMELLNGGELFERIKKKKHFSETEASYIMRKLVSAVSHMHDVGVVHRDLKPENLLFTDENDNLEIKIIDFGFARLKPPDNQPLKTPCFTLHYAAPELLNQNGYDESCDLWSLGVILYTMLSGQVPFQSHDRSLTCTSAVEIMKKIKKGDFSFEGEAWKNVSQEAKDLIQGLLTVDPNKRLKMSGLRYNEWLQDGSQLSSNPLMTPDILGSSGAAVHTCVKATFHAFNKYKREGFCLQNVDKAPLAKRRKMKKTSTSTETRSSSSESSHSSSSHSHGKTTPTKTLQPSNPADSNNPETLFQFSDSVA
# Sequence of UniProt P04150 (P04150 whole entry): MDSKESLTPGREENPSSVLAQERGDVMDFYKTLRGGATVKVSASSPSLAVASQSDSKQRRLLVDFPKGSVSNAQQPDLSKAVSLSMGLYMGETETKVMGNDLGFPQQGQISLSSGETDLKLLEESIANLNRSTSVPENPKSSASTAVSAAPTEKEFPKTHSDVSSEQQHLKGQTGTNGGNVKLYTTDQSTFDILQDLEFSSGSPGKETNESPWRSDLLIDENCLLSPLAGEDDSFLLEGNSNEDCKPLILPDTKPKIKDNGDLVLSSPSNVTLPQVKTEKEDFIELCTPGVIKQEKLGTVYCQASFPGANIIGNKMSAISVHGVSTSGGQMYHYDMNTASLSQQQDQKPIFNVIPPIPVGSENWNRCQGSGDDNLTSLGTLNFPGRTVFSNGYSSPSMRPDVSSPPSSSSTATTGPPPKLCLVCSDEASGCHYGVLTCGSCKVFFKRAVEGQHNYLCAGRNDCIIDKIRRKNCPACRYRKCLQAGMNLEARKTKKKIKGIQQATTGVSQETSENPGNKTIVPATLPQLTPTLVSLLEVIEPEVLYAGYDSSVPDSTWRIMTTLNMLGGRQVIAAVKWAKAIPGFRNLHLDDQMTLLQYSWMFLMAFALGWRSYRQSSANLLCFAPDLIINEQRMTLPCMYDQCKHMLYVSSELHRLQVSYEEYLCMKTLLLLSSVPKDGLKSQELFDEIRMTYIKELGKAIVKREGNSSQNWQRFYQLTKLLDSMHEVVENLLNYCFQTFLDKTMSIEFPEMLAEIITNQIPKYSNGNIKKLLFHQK
# Sequence of UniProt O43809 (O43809 whole entry): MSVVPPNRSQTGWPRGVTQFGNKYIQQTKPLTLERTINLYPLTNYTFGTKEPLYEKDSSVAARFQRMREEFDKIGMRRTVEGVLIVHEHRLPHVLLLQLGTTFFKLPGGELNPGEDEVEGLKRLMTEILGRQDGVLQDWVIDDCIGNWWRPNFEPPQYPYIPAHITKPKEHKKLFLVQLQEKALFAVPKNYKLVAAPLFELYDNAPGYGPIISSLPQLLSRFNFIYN
# Sequence of UniProt P09651 (P09651 whole entry): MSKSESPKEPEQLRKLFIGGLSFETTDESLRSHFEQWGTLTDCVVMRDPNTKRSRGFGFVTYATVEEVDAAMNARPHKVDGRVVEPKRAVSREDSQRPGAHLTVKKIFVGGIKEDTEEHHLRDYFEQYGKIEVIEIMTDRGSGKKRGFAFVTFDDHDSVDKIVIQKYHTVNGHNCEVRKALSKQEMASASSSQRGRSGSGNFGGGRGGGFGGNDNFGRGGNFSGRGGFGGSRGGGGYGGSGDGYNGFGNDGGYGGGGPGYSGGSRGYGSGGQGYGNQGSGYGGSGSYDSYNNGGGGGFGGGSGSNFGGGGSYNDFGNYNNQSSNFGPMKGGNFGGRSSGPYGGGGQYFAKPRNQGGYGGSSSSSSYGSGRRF
# Sequence of UniProt P17096 (P17096 whole entry): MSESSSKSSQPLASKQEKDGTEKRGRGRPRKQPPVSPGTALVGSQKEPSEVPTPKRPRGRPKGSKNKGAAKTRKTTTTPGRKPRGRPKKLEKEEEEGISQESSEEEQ
row,Target,NP40-soluble protein abundance
1,P15531-2|P22392-2|Q32Q12 (UniProt Q32Q12+P22392+P15531),0.822 ± 0.06
2,UniProt P17096|P17096-2,1.55 ± 0.21
3,ARID1A (UniProt O14497),1.16 ± 0.17
4,ARPC1B (UniProt O15143),0.923 ± 0.017
5,CDC34 (UniProt P49427),1.01 ± 0.078
6,PPT1 (UniProt P50897),0.876 ± 0.059
7,AKR1A1 (UniProt P14550),0.831 ± 0.088
8,PSMB4 (UniProt P28070),0.945 ± 0.14
9,UniProt O95758-2|O95758-6|O95758|O95758-1|O95758-4|O95758-5|O95758-7,0.959 ± 0.058
10,UniProt O75170|O75170-2|O75170-3|O75170-4|O75170-5,0.963 ± 0.065
11,J3QQJ5|Q9Y2L5 (UniProt Q9Y2L5),1.01 ± 0.12
12,TIMM23 (UniProt O14925),0.838 ± 0.046
13,UniProt P30622|P30622-1,1 ± 0.088
14,UniProt P49840,0.875 ± 0.051
15,UniProt O00567,2.06 ± 0.14
16,UniProt O60861|O60861-1|O60861-4,0.978 ± 0.046
17,XPO1 (UniProt O14980),0.882 ± 0.023
18,UniProt P04150|P04150-10|P04150-2|P04150-3|P04150-5|P04150-6|P04150-7|P04150-8|P04150-9|P04150-11|P04150-12|P04150-13,1.02 ± 0.046
19,UniProt O75582|A0A0A0MQV2,0.934 ± 0.031
20,PPIF (UniProt P30405),0.836 ± 0.11

row,Target,NP40-soluble protein abundance
1,HMGN4 (UniProt O00479),1.51 ± 0.74
2,UniProt O15111,0.891 ± 0.013
3,DNAJC8 (UniProt O75937),1.05 ± 0.21
4,NUDT2 (UniProt P50583),1.48 ± 0.34
5,UniProt P49588|P49588-2,0.877 ± 0.04
6,FXR1 (UniProt P51114),2.16 ± 0.091
7,HIST1H1B (UniProt P16401),1.22 ± 0.039
8,UniProt P48634|P48634-2|P48634-3,1.7 ± 0.19
9,UniProt P09651|P09651-2,1.3 ± 0.22
10,NUP62 (UniProt P37198),1.08 ± 0.052
11,UniProt P38159|P38159-2,1.8 ± 0.15
12,URB1 (UniProt O60287),2.18 ± 0.082
13,RPL21 (UniProt P46778),0.72 ± 0.22
14,NUDT21 (UniProt O43809),1.97 ± 0.25
15,UniProt O43865,0.973 ± 0.056
16,SFPQ (UniProt P23246),2 ± 0.35
17,ZKSCAN1 (UniProt P17029),1 ± 0.075
18,UniProt P09564,1 ± 0.17
19,EEF2K (UniProt O00418),0.949 ± 0.068
